PubChem BioAssay (Tox21)
Inconclusive results are not listed. A call without a number means that no potency is given here. Values without a mark were called inactive. Active and inactive are the calls of the source. Unless noted, calls follow the shape of the full dose curve.

Legend:
[1] = qHTS assay to identify small molecule antagonists of the vitamin D receptor (VDR) signaling pathway - cell viability counter screen (AID 743225; active = well fitted curve in the direction sought with a large enough effect in the repeat runs; an effect the other way counts as inactive or inconclusive; also: nearly all actives have a fitted effect of over 50% in size)
In short: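 HEK293T VDR-bla; cpd + 1a,25-(OH)2D3 3 nM final, 16 h 37C/5% CO2; B/G FRET substrate 2 h RT; then CellTiter-Glo 30 min RT, luminescence.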

[2] = qHTS assay to identify small molecule agonists of the NFkB signaling pathway - cell viability counter screen (AID 1159515); also: series mostly up to about 61 µM; nearly all actives have a fitted effect of over 55% in size
In short: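 Viability in NFkB-bla ME-180 cells was measured by CellTiter-Glo luminescence, 30 min room temperature, in wells already treated 5 hr with compounds and read for reporter FRET.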

[3] = qHTS assay to identify small molecule agonists of the endoplasmic reticulum stress response signaling pathway (AID 1159516; active = well fitted activation curve with a large enough effect in the signal ratio in the repeat runs, not every such curve was filed as active; the % refers to the signal ratio)
In short: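 ER stress element reporter (bla) in HeLa. 1,500 cells/well, overnight attachment; 5 hr compound; 2 hr RT substrate; dual-emission fluorescence.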

[4] = qHTS assay to identify small molecule agonists of the endoplasmic reticulum stress response signaling pathway - cell viability counter screen (AID 1159517);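 also: HeLa cells carrying an ER stress response element beta-lactamase reporter; series mostly up to about 61 µM; nearly all actives have a fitted effect of over 50% in size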
In short: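 Counter-screen wells were identical to the reporter wells. Cells were plated at 1,500 per well and dosed for 5 hr, then read for luminescence 30 min after CellTiter-Glo addition.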

[5] = qHTS assay to identify small molecule antagonists of the retinoid-related orphan receptor gamma (ROR-gamma) signaling pathway - cell viability counter screen (AID 1159520; active = well fitted curve in the direction sought with a large enough effect in the repeat runs; an effect the other way counts as inactive or inconclusive; also: nearly all actives have a fitted effect of over 50% in size)
In short: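 Tet-on ROR gamma CHO cells were given compounds for 2 hr, then doxycycline hyclate at 1 uM final, and incubated 16 hr at 37 C. Viability was measured as ATP content by CellTiter-Glo luminescence.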

[6] = biological target: Nuclear receptor ROR-gamma (Homo sapiens) (UniProt P51449); assay: qHTS assay to identify small molecule antagonists of the retinoid-related orphan receptor gamma (ROR-gamma) signaling pathway (AID 1159521; active = well fitted curve in the direction sought with a large enough effect in the repeat runs; an effect the other way counts as inactive or inconclusive;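 also: CHO cells with doxycycline inducible ROR-gamma driving an RORE luciferase reporter; top concentration of the series differs between compounds; nearly all actives have a fitted effect of over 50% in size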)
In short: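 Cells were plated, rested 4 h at 37 C, exposed to compounds for 2 h, then given 1 uM final doxycycline hyclate to induce RORγ expression. After 16 h, ONE-Glo luminescence from the ROR response element reporter was measured.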

[7] = qHTS assay to identify small molecule agonists of the AP-1 signaling pathway - cell viability counter screen (AID 1159525); also: nearly all actives have a fitted effect of over 55% in size
In short: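 AP-1-bla ME-180 cells in Opti-MEM with 0.5% dialyzed FBS, compound exposure 5 h at 37 C in 15-point titration. Viability read in the same wells as ATP content by CellTiter-Glo luminescence, normalised to tetra-n-octylammonium bromide and DMSO controls.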

[8] = qHTS assay to identify small molecule agonists of the AP-1 signaling pathway (AID 1159526)
[9] = biological target: Retinoic acid receptor RXR-alpha (Homo sapiens) (UniProt P19793); assay: qHTS assay to identify small molecule agonists of the RXR signaling pathway (AID 1159527); also: nearly all actives have a fitted effect of over 35% in size; also: potency is read from the fitted curve at half-maximal effect
In short: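 Cells plated at 2,000/well, rested 5 hr at 37 C, pin-dosed with DMSO compound solutions, incubated 16 hr, then loaded with B/G FRET substrate for 2 hr at RT before dual-emission fluorescence reading.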

[10] = qHTS assay to identify small molecule agonists of the RXR signaling pathway - cell viability counter screen (AID 1159529; active = well fitted curve in the direction sought with a large enough effect in the repeat runs; an effect the other way counts as inactive or inconclusive)
In short: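 Steps: seed RXR-alpha-UAS-bla HEK 293T cells in assay medium containing 2% charcoal-stripped FBS; incubate 5 hr; add compounds in DMSO; incubate 16 hr at 37 C; after the bla read, add CellTiter-Glo and read luminescence at 30 min.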

Retinoic acid receptor RXR-alpha (Homo sapiens), sequence (P19793 whole entry, looked up): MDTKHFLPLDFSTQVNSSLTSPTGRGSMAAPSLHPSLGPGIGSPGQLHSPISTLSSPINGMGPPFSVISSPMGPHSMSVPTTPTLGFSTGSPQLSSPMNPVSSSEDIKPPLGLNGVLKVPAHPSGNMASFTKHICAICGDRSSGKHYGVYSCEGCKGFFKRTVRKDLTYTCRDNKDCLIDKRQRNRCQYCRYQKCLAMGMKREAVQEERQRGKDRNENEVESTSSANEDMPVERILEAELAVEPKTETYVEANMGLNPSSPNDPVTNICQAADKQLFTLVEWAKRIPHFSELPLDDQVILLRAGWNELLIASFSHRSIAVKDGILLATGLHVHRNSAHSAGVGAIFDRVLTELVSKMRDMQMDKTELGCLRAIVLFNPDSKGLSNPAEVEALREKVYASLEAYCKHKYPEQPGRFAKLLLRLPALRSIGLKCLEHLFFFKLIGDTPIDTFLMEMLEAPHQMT

| SMILES | outcome [1] | outcome [2] | Potency [3] | outcome [4] | outcome [5] | outcome [6] | outcome [7] | Potency [8] | Potency [9] | Potency [10] |
| --- | --- | --- | --- | --- | --- | --- | --- | --- | --- | --- |
| Cc1ccccc1OCC(=O)O | inactive | inactive | inactive | inactive | inactive | inactive | inactive | inactive | inactive | inactive |
| CCCCCCCCOCCC#N | inactive | inactive | inactive | inactive | inactive | inactive | inactive | inactive | inactive | inactive |
| C[Si](C)(C)O[Si](O)(O)O | inactive | inactive | inactive | inactive | inactive | inactive | inactive | inactive | inactive | inactive |
| CC(C)c1cc(C(C)C)cc(C(C)C)c1 | inactive | inactive | inactive | inactive | inactive | inactive | inactive | inactive | 15.5 µM (active) | inactive |
| CCO/C=C1\N=C(c2ccccc2)OC1=O | inactive | inactive | inactive | inactive | inactive | inactive | inactive | inactive | inactive | inactive |
| O=C1CC2(CCCC2)CC(=O)N1CCNCC1COc2ccccc2O1 (stereo not drawn) | inactive | inactive | inactive | inactive | inactive | inactive | inactive | inactive | inactive | inactive |
| Nc1nc(Cl)cc(Cl)n1 | inactive | inactive | inactive | inactive | inactive | inactive | inactive | inactive | inactive | inactive |
| CN(C)CCc1c[nH]c2ccc(CS(=O)(=O)N3CCCC3)cc12 | inactive | inactive | inactive | inactive | inactive | inactive | inactive | inactive | inactive | inactive |
| CCc1ncc(C)[nH]1 | inactive | inactive | inactive | inactive | inactive | inactive | inactive | inactive | inactive | inactive |
| CC(=O)c1c(C)cc(C(C)(C)C)cc1C | inactive | inactive | inactive | inactive | inactive | inactive | inactive | inactive | inactive | inactive |
| COc1ccccc1N1CCN(CC(O)COc2cc(OC)c(OC)c(OC)c2)CC1 (stereo not drawn) | inactive | inactive | inactive | inactive | inactive | inactive | inactive | inactive | inactive | inactive |
| CC(=O)OCC(=O)[C@@]1(O)CC[C@H]2[C@@H]3CCC4=CC(=O)C=C[C@]4(C)[C@H]3[C@@H](O)C[C@@]21C | inactive | inactive | inactive | inactive | inactive | inactive | inactive | inactive | inactive | inactive |
| Cc1cc(C)c(C)c(C)c1 | inactive | inactive | inactive | inactive | inactive | inactive | inactive | inactive | inactive | inactive |
| CCN1CCN(C(=O)N[C@@H](C(=O)N[C@@H]2C(=O)N3[C@@H]2SC(C)(C)[C@H]3C(=O)O)c2ccccc2)C(=O)C1=O | inactive | inactive | inactive | inactive | inactive | inactive | inactive | inactive | inactive | inactive |
| CCCCCC(CC)OC(=O)CCCOc1ccc(Cl)cc1Cl (stereo not drawn) | inactive | inactive | inactive | inactive | inactive | inactive | inactive | inactive | 4.35 µM (active) | inactive |
| CCOC(=O)c1ccc(N(C)C)cc1 | inactive | inactive | inactive | inactive | inactive | inactive | inactive | inactive | inactive | inactive |
| C=CCCCCCCCCOC(C)=O | inactive | inactive | inactive | inactive | inactive | inactive | inactive | inactive | inactive | inactive |
| Clc1ccc2c(c1)Nc1ccccc1S2 | inactive | inactive | inactive | inactive | inactive | inactive | inactive | inactive | inactive | inactive |
| O=S(=O)(O)CC(O)CCl (stereo not drawn) | inactive | inactive | inactive | inactive | inactive | inactive | inactive | inactive | inactive | inactive |

| SMILES | outcome [1] | outcome [2] | Potency [3] | outcome [4] | outcome [5] | outcome [6] | outcome [7] | Potency [8] | Potency [9] | Potency [10] |
| --- | --- | --- | --- | --- | --- | --- | --- | --- | --- | --- |
| CC(C)(O)CCCC1=CCC(C=O)CC1 (stereo not drawn) | inactive | inactive | inactive | inactive | inactive | inactive | inactive | inactive | inactive | inactive |
| CC[C@@]1(c2ccccc2)NC(=O)N(C)C1=O | inactive | inactive | inactive | inactive | inactive | inactive | inactive | inactive | inactive | inactive |
| NCC1CCC(C(=O)Oc2ccc(CCC(=O)O)cc2)CC1 (stereo not drawn) | inactive | inactive | inactive | inactive | inactive | inactive | inactive | inactive | inactive | inactive |
| O=C1Nc2ccccc2C1=O | inactive | inactive | inactive | inactive | inactive | inactive | inactive | inactive | inactive | inactive |
| CCCc1ncc(C(=O)O)s1 | inactive | inactive | inactive | inactive | inactive | inactive | inactive | inactive | inactive | inactive |
| C=C(C)C(=O)OCCOC1CC2CC1C1C=CCC21 (stereo not drawn) | inactive | inactive | inactive | inactive | inactive | inactive | inactive | inactive | inactive | inactive |
| O=Cc1ccc(C(=O)O)cc1 | inactive | inactive | inactive | inactive | inactive | inactive | inactive | inactive | inactive | inactive |
| CC(C)(C)c1ccc(C(=O)CCCCl)cc1 | inactive | inactive | inactive | inactive | inactive | inactive | inactive | inactive | inactive | inactive |
| CN(C)c1ccncc1 | inactive | inactive | inactive | inactive | inactive | inactive | inactive | inactive | inactive | inactive |
| COc1ccc2cc(CCC(C)=O)ccc2c1 | inactive | inactive | inactive | inactive | inactive | inactive | inactive | inactive | inactive | inactive |
| CC(=O)Oc1ccc(C(C)=O)cc1 | inactive | inactive | inactive | inactive | inactive | inactive | inactive | inactive | inactive | inactive |
| C[C@H]1COc2c(C3(N)CC3)c(F)cc3c(=O)c(C(=O)O)cn1c23 | inactive | inactive | inactive | inactive | inactive | inactive | inactive | inactive | inactive | inactive |
| CCCCN=C(N)N=C(N)N | inactive | inactive | inactive | inactive | inactive | inactive | inactive | inactive | inactive | inactive |
| CCC(C)(C)C | inactive | inactive | inactive | inactive | inactive | inactive | inactive | inactive | inactive | inactive |
| CCOC(=O)CN1CCCC1=O | inactive | inactive | inactive | inactive | inactive | inactive | inactive | inactive | inactive | inactive |
| Cc1ccc(S(=O)(=O)NC(=O)NN2CC3CCCC3C2)cc1 (stereo not drawn) | inactive | inactive | inactive | inactive | inactive | inactive | inactive | inactive | inactive | inactive |
| CC(CN1CC(=O)NC(=O)C1)N1CC(=O)NC(=O)C1 (stereo not drawn) | inactive | inactive | inactive | inactive | inactive | inactive | inactive | inactive |  | inactive |
| O=C1CCCc2c(O)cccc21 | inactive | inactive | inactive | inactive | inactive | inactive | inactive | inactive |  | inactive |
